The test system of one test is 7G8. As to the kind of experiment: qHTS profiling for inhibitors of Plasmodium falciparum proliferation (AID 504749). Also: nearly all actives have a fitted effect of over 60% in size. Also: potency is read from the fitted curve at half-maximal effect. The note with it: P. falciparum in erythrocytes, SYBR Green DNA, 72 h; series mostly up to 28.7 µM. Summed up:
(§1)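 P. falciparum-infected erythrocytes (0.3% parasitemia, 2.5% hematocrit final) were exposed to compounds for 72 h at 37 C in 5% CO2, then lysed with SYBR Green buffer overnight at room temperature; parasite DNA fluorescence was normalized to artemisinin and DMSO controls.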
A general note: Quantitative high-throughput screening tests each substance at several concentrations.

Another test deals with AA1029. Described as above. The settings on record: P. falciparum in erythrocytes, SYBR Green DNA, 72 h; series mostly up to 28.7 µM. Summed up: as §1
Another test has as its system ATS95. The test is described as above. The settings on record: P. falciparum in erythrocytes, SYBR Green DNA, 72 h; series mostly up to 28.7 µM. Summed up: as §1
For the next test, the system named is CP247. Described as above. The settings on record: P. falciparum in erythrocytes, SYBR Green DNA, 72 h; series mostly up to 28.7 µM. Summed up:
as §1

The subject of a further test is DIV17. The description is as above. The settings on record: P. falciparum in erythrocytes, SYBR Green DNA, 72 h; series mostly up to 28.7 µM. Summed up:
as §1

The test system of the next test is P93_24. The test is described as above. The note with it: P. falciparum in erythrocytes, SYBR Green DNA, 72 h; series mostly up to 28.7 µM. Summed up:
as §1

A further test has as its system SC27B. The description is as above. The note with it: P. falciparum in erythrocytes, SYBR Green DNA, 72 h; series mostly up to 28.7 µM. The method in brief: as §1
The subject of another test is TAB109. The test is described as above. The settings on record: P. falciparum in erythrocytes, SYBR Green DNA, 72 h; series mostly up to 28.7 µM. Summed up: as §1
The test system of a further test is TAB165. The test is described as above. The note with it: P. falciparum in erythrocytes, SYBR Green DNA, 72 h; series mostly up to 28.7 µM. The method in brief:
as §1

The next test deals with W2. The description is as above. The note with it: P. falciparum in erythrocytes, SYBR Green DNA, 72 h; series mostly up to 28.7 µM. Summed up: as §1
In test [1] the target is Peroxisome proliferator-activated receptor delta (Homo sapiens) (UniProt Q03181). In words: qHTS assay for small molecule agonists of peroxisome proliferator-activated receptor delta signaling (AID 588534; calls by dose curve;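 also: 0% = DMSO basal wells and 100% = positive control agonist at 10 µM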). The method in brief:
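Reporter cells were plated and held 5 hrs at 37 C before compounds were added. After 18 hrs at 37 C, CCF4 dye was loaded for 2 hrs at RT and fluorescence measured.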

The target in test [2] is Peroxisome proliferator-activated receptor gamma (Homo sapiens) (UniProt P37231). In words: qHTS assay for small molecule antagonists of peroxisome proliferator-activated receptor gamma signaling (AID 588537; active = well fitted inhibition curve with a large enough effect in the signal ratio, with a control signal flat, not every such curve was filed as active; the % refers to the signal ratio;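 also: reporter cells co-stimulated with 50 nM rosiglitazone agonist during compound treatment; % of control where 0% means no effect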). Summed up: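 PPAR-gamma-UAS-bla HEK293 cells (3000/well, 1% charcoal/dextran-stripped FBS) were preincubated 6-6.5 h at 37 C, given titrated compounds, then stimulated with 50 nM rosiglitazone for 16 h. Beta-lactamase activity was read with CCF4 dye; IC50 came from Hill fits.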
Sequence of Peroxisome proliferator-activated receptor gamma (Homo sapiens) (P37231 whole entry, looked up): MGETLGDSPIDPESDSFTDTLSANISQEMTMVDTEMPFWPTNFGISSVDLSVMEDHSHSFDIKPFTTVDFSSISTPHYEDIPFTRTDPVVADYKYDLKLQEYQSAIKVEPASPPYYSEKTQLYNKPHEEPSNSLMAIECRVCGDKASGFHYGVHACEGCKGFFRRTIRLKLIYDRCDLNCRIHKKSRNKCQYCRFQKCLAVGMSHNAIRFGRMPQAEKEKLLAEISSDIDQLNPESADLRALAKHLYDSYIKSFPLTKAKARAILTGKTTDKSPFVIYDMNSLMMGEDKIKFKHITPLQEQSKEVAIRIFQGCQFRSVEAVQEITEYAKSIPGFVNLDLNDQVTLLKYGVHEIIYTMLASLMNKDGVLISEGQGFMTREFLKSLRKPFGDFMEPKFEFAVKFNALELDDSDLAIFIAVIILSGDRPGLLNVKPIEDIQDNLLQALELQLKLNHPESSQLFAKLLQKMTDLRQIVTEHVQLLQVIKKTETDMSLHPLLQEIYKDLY

For test [3], the target named is Vitamin D3 receptor (Homo sapiens) (UniProt P11473). As to the kind of experiment: qHTS assay for small molecule antagonists of vitamin D receptor signaling (AID 588541; calls by dose curve;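 also: receptor activated by calcitriol during compound treatment; % is scaled to controls: 0 for no effect and ±100 for the full control effect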). The method in brief:
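VDR-UAS-bla HEK293T cells (2000/well, 2% charcoal-stripped FBS) were treated with titrated compounds plus 1-alpha,25-dihydroxyvitamin D3 (50 nM or 3 nM final) for 16 h at 37 C. CCF4 beta-lactamase fluorescence was read; Hill fits gave IC50.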

Test [4] shares this target. In words: qHTS assay for small molecule agonists of vitamin D receptor signaling (AID 588543; calls by dose curve;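 also: 0% = DMSO basal and 100% = reference agonist control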). The method in brief:
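qHTS in agonist mode: compound titrations stimulate a VDR-driven β-lactamase reporter in HEK293T cells over 16 h at 37 °C. Response normalized to 50 nM 1α,25-dihydroxyvitamin D3 = 100%, DMSO = 0%; Hill fitting gives EC50 and maximal response.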

Test [5] concerns the target Thyroid hormone receptor beta (Homo sapiens) (UniProt P10828). In words: qHTS assay for small molecule agonists of thyroid hormone receptor beta signaling (AID 588545; calls by dose curve;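 also: 0% = DMSO only and 100% = 10 nM T3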). The method in brief: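 Compounds were tested as agonists in TR-UAS-bla-GripTite HEK 293 cells. After 18 hrs at 37 C, CCF4 substrate was added and fluorescence read after 2 hrs at room temperature.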
Test [6] can be described thus: qHTS assay for small molecule antagonists of retinoid X receptor alpha signaling (AID 588546).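 Also: cells stimulated with 9-cis-retinoic acid as agonist; % is scaled to controls: 0 for no effect and ±100 for the full control effect.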 The note with it: HEK293T RXRa-UAS-bla, beta-lactamase ratio, antagonist mode; measured here: W530 green channel, cytotoxicity proxy. The method in brief: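 Beta-lactamase reporter inhibition, read as CCF4 fluorescence ratio (ex 405, em 460/530 nm) after 2 h at RT. HEK293T UAS-bla cells, 2500/well, were stimulated with 9-cis-RA at 500 or 100 nM final alongside test compound for 18 h at 37 C.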

Test [7] concerns the target Alpha-galactosidase (Coffea arabica) (UniProt Q42656). As to the kind of experiment: Counterscreen for Glucocerebrosidase Inhibitors: qHTS Assay for Coffee Bean alpha-Galactosidase at pH 4.5 (AID 957).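 Also: plate controls were enzyme alone for no effect and no enzyme for full effect.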 Summed up: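 AC50 values derive from Hill-equation modeling of concentration-response data, normalized to no-enzyme and full-activity controls. The pH 4.5 citrate assay used 2 nM coffee bean enzyme and 80 uM fluorogenic substrate for 20 min.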

For test [8] the target is unchanged. As to the kind of experiment: Counterscreen for Glucocerebrosidase Inhibitors: qHTS Assay for Coffee Bean alpha-Galactosidase at pH 5.9 (AID 998).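 Also: plate controls were uninhibited enzyme for no effect and no-enzyme basal signal for full effect.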 Summed up: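 Green coffee bean enzyme (2 nM final) was incubated with compounds (0.7 nM–77 uM) and 4-methylumbelliferyl alpha-D-galactopyranoside (80 uM) in citrate buffer pH 5.9, 20 min at room temperature. High-pH stop; fluorescence 365/440 nm; AC50 from Hill fits.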

Results filed as inconclusive are left out. Calls of active or inactive are those of the source. Unless noted, calls follow the shape of the dose curve; as a rule, active = well fitted curve in the direction sought with a large enough effect; inconclusive = small, poorly fitted or top-dose-only effect, or another doubt; inactive = no such curve, though single readings can be large; an effect the other way counts as inactive or inconclusive.

Sequence of Vitamin D3 receptor (Homo sapiens) (P11473 whole entry, looked up): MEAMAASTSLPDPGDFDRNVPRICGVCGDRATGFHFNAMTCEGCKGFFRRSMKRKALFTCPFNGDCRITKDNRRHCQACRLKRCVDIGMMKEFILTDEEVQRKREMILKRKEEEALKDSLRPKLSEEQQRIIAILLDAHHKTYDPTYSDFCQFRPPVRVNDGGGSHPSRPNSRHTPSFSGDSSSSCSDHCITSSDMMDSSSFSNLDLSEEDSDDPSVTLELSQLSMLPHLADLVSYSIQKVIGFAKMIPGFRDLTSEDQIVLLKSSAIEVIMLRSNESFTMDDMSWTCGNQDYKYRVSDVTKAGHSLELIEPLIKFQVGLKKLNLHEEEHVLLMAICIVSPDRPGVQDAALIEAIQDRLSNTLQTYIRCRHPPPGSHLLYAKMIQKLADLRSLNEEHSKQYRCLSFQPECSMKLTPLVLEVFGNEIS
Sequence of Alpha-galactosidase (Coffea arabica) (Q42656 whole entry, looked up): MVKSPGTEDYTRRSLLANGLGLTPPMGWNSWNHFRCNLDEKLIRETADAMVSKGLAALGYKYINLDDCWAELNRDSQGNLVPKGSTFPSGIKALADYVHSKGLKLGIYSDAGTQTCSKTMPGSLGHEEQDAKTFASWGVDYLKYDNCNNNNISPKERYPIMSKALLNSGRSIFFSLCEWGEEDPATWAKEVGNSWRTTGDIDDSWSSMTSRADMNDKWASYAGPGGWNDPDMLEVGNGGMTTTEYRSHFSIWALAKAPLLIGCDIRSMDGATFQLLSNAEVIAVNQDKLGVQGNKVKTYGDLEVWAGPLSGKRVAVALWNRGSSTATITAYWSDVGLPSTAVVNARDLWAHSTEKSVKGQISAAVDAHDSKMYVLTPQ
Sequence of Peroxisome proliferator-activated receptor delta (Homo sapiens) (Q03181 whole entry, looked up): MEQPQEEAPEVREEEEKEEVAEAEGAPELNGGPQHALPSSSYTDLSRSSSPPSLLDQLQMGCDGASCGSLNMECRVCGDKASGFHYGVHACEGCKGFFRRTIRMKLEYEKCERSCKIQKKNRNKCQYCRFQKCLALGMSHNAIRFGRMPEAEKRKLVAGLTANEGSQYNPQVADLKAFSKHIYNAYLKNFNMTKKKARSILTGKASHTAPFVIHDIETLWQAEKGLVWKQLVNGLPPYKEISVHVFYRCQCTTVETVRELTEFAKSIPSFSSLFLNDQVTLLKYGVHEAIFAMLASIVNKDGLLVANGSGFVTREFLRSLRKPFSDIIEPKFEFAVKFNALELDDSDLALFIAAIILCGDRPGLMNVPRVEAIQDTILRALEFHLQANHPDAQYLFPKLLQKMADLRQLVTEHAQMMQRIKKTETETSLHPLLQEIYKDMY
Sequence of Thyroid hormone receptor beta (Homo sapiens) (P10828 whole entry, looked up): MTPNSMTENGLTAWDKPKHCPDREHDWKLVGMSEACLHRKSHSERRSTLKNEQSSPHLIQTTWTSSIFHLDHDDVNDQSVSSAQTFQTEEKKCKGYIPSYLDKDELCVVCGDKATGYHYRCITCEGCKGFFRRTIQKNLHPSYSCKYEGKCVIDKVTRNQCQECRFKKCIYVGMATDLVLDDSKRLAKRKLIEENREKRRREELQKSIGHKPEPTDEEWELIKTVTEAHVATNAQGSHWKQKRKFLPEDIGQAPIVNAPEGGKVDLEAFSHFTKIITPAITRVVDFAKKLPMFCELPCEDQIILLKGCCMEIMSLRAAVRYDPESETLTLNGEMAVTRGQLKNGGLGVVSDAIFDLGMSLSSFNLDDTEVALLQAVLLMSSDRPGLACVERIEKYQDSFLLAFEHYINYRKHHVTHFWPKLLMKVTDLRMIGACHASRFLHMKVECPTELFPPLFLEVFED

Regarding `O=[N+]([O-])OC1CO[C@H]2C(O[N+](=O)[O-])COC12` (some centres undefined), the Potency entry in the test with 7G8, with AA1029, in the test with ATS95, with CP247, with DIV17 and in the test with P93_24 was “inactive” throughout. In addition, the Potency result with SC27B, in the test on TAB109, with TAB165 and with W2 was “inactive” throughout.

Take `CC(=O)O[C@H]1C[C@H](O[C@H]2[C@@H](O)CC(O[C@H]3[C@@H](O)C[C@H](O[C@H]4CC[C@@]5(C)[C@H](CC[C@@H]6[C@@H]5CC[C@]5(C)[C@@H](C7=CC(=O)OC7)CC[C@]65O)C4)O[C@@H]3C)O[C@@H]2C)O[C@H](C)[C@H]1O[C@@H]1O[C@H](CO)[C@@H](O)[C@H](O)[C@H]1O` (some centres undefined): the Potency entry with AA1029, in the test on ATS95, in the test with CP247, with P93_24, in the test with SC27B and in the test with TAB165 was “inactive” throughout. In the test on W2, the Potency result is “inactive”.

Consider `CC(=O)Oc1ccc2c3c1OC1[C@@H](OC(C)=O)C=C[C@H]4[C@H](C2)N(C)CC[C@]314` (some centres undefined), for which the Potency result with AA1029, with ATS95, in the test on CP247, in the test with P93_24, in the test with SC27B and with TAB109 was “inactive” throughout. For the same compound, the Potency result in the test with TAB165 and in the test on W2 was “inactive” each time.

Consider `CCCN1CCCC2Cc3nc(N)ncc3CC21` (centres undefined), for which the Potency result in the test on 7G8, with AA1029, with ATS95, with CP247, in the test on DIV17 and in the test with P93_24 was “inactive” throughout. Besides, the Potency result in the test on SC27B, in the test on TAB109, in the test on TAB165 and with W2 was “inactive” in each case.

As for `C#CCN1CC(=O)N(COC(=O)[C@@H]2[C@@H](C=C(C)C)C2(C)C)C1=O`, the outcome in test [1] and in test [4] was inactive. Also, the Potency entry (in test [2]; in [3]; in test [5]; with 7G8; in the test on AA1029; in the test on ATS95) was “inactive” in each case. Moreover, the Potency result with CP247, in the test on DIV17, with P93_24, with SC27B, with TAB109 and with TAB165 was “inactive” each time. Further, in the test on W2, the Potency entry is “inactive”. For the same compound, the max response in test [6] is -1.89%.

Regarding `Nc1nc(O)c(-c2ccccc2)o1`, the Potency entry in the test with 7G8, with AA1029, with ATS95, in the test on CP247, with DIV17 and with P93_24 was “inactive” each time. The Potency result with SC27B, in the test on TAB109, with TAB165 and with W2 was “inactive” throughout.

Regarding `COC(=O)C1C(OC(=O)c2ccccc2)CC2CCC1N2C` (centres undefined), the Potency entry with 7G8, in the test on AA1029, in the test with ATS95, with CP247, in the test with DIV17 and in the test on P93_24 was “inactive” each time. Further, the Potency entry in the test with SC27B, with TAB109, with TAB165 and with W2 was “inactive” each time.

For the compound `NC(N)=NC(=O)c1nc(Cl)c(N2CCCCCC2)nc1N`, the compound was classed as inactive in test [7] and in test [8].

`CCN(CC)C(=O)N[C@@H]1C=C2c3cccc4[nH]cc(c34)C[C@H]2N(C)C1`: the Potency with 7G8 is 8.91 µM (active); in the test with DIV17, 10.7 µM (active); in the test on P93_24, 7.94 µM (active); with TAB165, 12.6 µM (active); with W2 it was 5.36 µM (active).

With `O=C1CC2OCC=C3CN4CCC56c7ccccc7N1C5[C@H]2[C@H]3C[C@H]46` (some centres undefined) (tested in a mixture with another compound), the Potency entry with ATS95, with CP247, with P93_24, with SC27B and with TAB165 was “inactive” throughout.

As for `CN(C)[C@@H](Cc1ccccc1)c1ccccc1`, the Potency result in the test on ATS95, in the test with SC27B, with TAB109 and in the test with TAB165 was “inactive” each time. For the same compound, the Potency was 10 µM (active) in the test with CP247 and 4.78 µM (active) in the test on W2.

The values are drawn from PubChem BioAssay (NCATS).
